DAX1 inh-1: inhibitors of human orphan nuclear receptor DAX1 (NR0B1); HEK293 Gal4-DAX1 luciferase reporter, luminescence; P51843; 340,000 tested, 0.99% active; inhibition, % at 6.75 µM; AID 504766;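 active = inhibition above the mean over all tested compounds plus 3 SD, cut at about 4.2% in these data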;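 also: inhibition shows as a rise in luminescence from relieved DAX1 repression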
Target sequence (P51843 207-470 limits assumed): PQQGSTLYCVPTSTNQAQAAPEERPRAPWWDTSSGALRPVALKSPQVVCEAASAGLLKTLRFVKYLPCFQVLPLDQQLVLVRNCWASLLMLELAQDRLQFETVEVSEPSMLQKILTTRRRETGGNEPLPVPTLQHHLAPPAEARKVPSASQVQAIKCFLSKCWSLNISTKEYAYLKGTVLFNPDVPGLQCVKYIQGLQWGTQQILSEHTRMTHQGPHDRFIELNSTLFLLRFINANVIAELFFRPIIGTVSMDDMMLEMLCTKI
ssDAF-12 act: S. stercoralis DAF-12 activation, primary screen; HEK293 ssDAF-12/GRIP1 lit1-tk-luc reporter, luminescence; % of 3 µM dafachronic acid response; activation, % at 6.8 µM; 370,000 tested, 1% active; AID 652126;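 active = activation above the mean over all tested compounds plus 3 SD, cut at about 0.9% in these data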
SMARCA2 activ: SMARCA2 function activation, primary screen; MG213 cells, MMTV-luciferase reporter, dexamethasone, overnight; activation, % at 9.1 µM; 370,000 tested, 1% active; AID 652017; in the data active = activation above about 7.8%
hcDAF-12 act: activates DAF-12 receptor from parasite H. contortus; HEK293 hcDAF-12 lit1-tk-luc reporter, luminescence; 0% DMSO, 100% Δ7-dafachronic acid; activation, % at 6.8 µM; 370,000 tested, 1.4% active; AID 652067;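 active = activation above the mean of all tested compounds plus 3 SD, cut at about 5.5% in these data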
DAX1 inh-2: DAX1 (NR0B1) inhibition, primary screen; HEK293T StAR-luciferase reporter, SF-1/DAX-1 repression relief; inhibition, % at 6.8 µM; 370,000 tested, 1.1% active;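 active = inhibition above the mean over all tested compounds plus 3 SD, cut at about 3.6% in these data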;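 also: higher inhibition means more luminescence from relief of DAX-1 repression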
hgDAF-12 ag: activates the H. glycines DAF-12 receptor ligand-binding domain; HEK293 GAL4-hgDAF12 UAS-luciferase reporter, agonist luminescence; normalized to butyrate control; activation, % at 6.8 µM; 370,000 tested, 1.8% active;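 active = activation above a cutoff set at the mean of all screened compounds plus 3 SD, cut at about 10% in these data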
DAX1 inh confirm: NR0B1 (human) inhibition, confirmation; shares compounds with DAX1 inh-2; HEK293T StAR-promoter luciferase reporter, SF-1/DAX-1 repression; inhibition, % at 6.8 µM; 2,400 tested, 87% active;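 active = inhibition above the average of every tested compound plus 3 SD, cut at about 3.8% in these data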;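 also: active compounds raise luminescence by relieving repression of the StAR reporter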
SF1 AF2mut Luc: counter-screen for DAX1 inhibitors: nonselective inhibitors with SF-1 AF2 mutant. 2,400 tested, 78% active. HEK293 StAR-luciferase, luminescence. inhibition, % at 6.8 µM. shares compounds with DAX1 inh-2;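 active = inhibition above the mean of all tested compounds plus 3 SD, cut at about 3% in these data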
SMARCA2 act conf: confirmation of SMARCA2 (BRM) function activators | 3,500 tested, 30% active | MG213 cells, MMTV-luciferase with dexamethasone, luminescence, overnight; MG213 cells expressing E1A, Rb sequestered; DMSO wells 0%, reference activator 100% | shares compounds with SMARCA2 activ | activation, % at 9.1 µM;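 active = activation above its plate's cutoff, the mean activation of tested wells plus 3 SD, cut at about 7.9% in these data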
VP16 Luc act: counter-screen for SMARCA2 activators: GAL4-VP16 luciferase reporter activation; shares compounds with SMARCA2 activ; HEK293 GAL4-VP16 pG5luc reporter, luciferase luminescence; scaled: DMSO wells 0%, SAHA wells 100%; activation, % at 9.1 µM; 3,500 tested, 41% active; AID 686939;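 active = activation above the solvent-only control well mean plus 3 SD, averaged across control plates, cut at about 5.2% in these data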
LXRb hcDAF ctr: LXR-beta agonism as hcDAF-12 counter-screen; shares compounds with hcDAF-12 act; AID 743027; activation, % at 6.8 µM; HEK293 Gal4-LXR tk-luc reporter, luminescence, 24 h; normalized: DMSO 0%, positive control 100%; 3,400 tested, under 10 active;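 active = mean percent activation of the reporter above a cutoff set as the average over tested compounds plus their standard deviation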
hcDAF12 conf: hcDAF-12 agonism, confirmation assay; 3,400 tested, 61% active; shares compounds with hcDAF-12 act; HEK293 hcDAF-12 lit1-tk-luc reporter, luminescence; % of Δ7-dafachronic acid response; activation, % at 6.8 µM;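 active = mean activation across triplicate tests above the threshold derived from the earlier primary screen, cut at about 5.5% in these data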
hgDAF12 ag: confirmation of H. glycines DAF-12 agonists; activation, % at 6.8 µM; 3,300 tested, 80% active; HEK293 GAL4-hgDAF12 luciferase reporter, agonist mode; percent of butyrate response; shares compounds with hgDAF-12 ag;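 active = mean activation over triplicate wells above the hit cutoff derived from the earlier primary screen, cut at about 11% in these data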
LXR ag 2: LXR-beta agonism as DAF-12 counter-screen; shares compounds with hgDAF-12 ag; HEK293 Gal4-LXR luciferase reporter, 24 h; activation, % at 6.8 µM; 3,300 tested, under 10 active; AID 743051;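 active = mean activation of the triplicate above a set limit carried over from the primary screen, none filed active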
Of the large screens only hits and unclear results are named; the others gave an inactive call (follow-up assays come after a bar, where shown). Most compounds without a hit are left out; they make up all but 4.8% or so of the library.

Cc1ccc(C=Cc2ccccn2)cc1	DAX1 inh-1 4.5, DAX1 inh-2 7.5, hgDAF-12 ag 13.2 | DAX1 inh confirm 11.7 | SF1 AF2mut Luc 4.9 | hgDAF12 ag 20.3 | LXR ag 2 inactive
Cc1ccccc1CN1CCCCC(NC(=O)Nc2ccccc2)C1=O (configuration not stated)	none (no result: DAX1 inh-1)
COc1ccc(-c2cc3cc(OC)c(OC)cc3cn2)cc1	none
Fc1ccccc1CSc1ncnc2c1ncn2C1CCCCO1 (configuration not stated)	DAX1 inh-2 6.1, hgDAF-12 ag 14.4 | DAX1 inh confirm 8.6 | SF1 AF2mut Luc 5.0 | hgDAF12 ag 12.7 | LXR ag 2 inactive
COCCOCCn1c(/C=C/c2ccccc2)nc2ccccc21	DAX1 inh-2 6.2, hgDAF-12 ag 13.2 | DAX1 inh confirm 13.7 | SF1 AF2mut Luc 6.8 | hgDAF12 ag 14.9 | LXR ag 2 inactive
O=S1(=O)CC2c3ccccc3CN2CN1Cc1ccc(F)cc1 (configuration not stated)	none (no result: DAX1 inh-1)
Cc1ccc2nc(-c3ccc(NC(=O)CSCC(=O)O)cc3)sc2c1	SMARCA2 activ 16, hcDAF-12 act 7.0, DAX1 inh-2 4.8, hgDAF-12 ag 24 | DAX1 inh confirm 15 | SF1 AF2mut Luc 8.8 | SMARCA2 act conf inactive | VP16 Luc act 20 | LXRb hcDAF ctr inactive | hcDAF12 conf 5.8 | hgDAF12 ag 18 | LXR ag 2 inactive
Cc1ccc(OCC(O)CN2C(=O)NC(C)(C)C2=O)cc1 (configuration not stated)	none
CC(=O)Nc1ccc(/C=N\NC(=O)c2cccc(S(=O)(=O)N(C)C)c2)cc1	none (no result: DAX1 inh-1)
CCN=C1NN=C(c2c[nH]c3ccccc23)CS1	ssDAF-12 act 3.7, hcDAF-12 act 11, DAX1 inh-2 4.9, hgDAF-12 ag 15 | DAX1 inh confirm 12 | SF1 AF2mut Luc 5.8 | LXRb hcDAF ctr inactive | hcDAF12 conf 12 | hgDAF12 ag 20 | LXR ag 2 inactive
Cc1[nH]c2ccccc2c1CC(=O)Nc1ccc(Nc2cccnc2)c(-c2ccc(Cl)c(Cl)c2)c1	none (no result: DAX1 inh-1)
CC(C)(C)c1ccc(S(=O)(=O)N2CCCC2C(=O)N2CCN(c3ccccc3)CC2)cc1 (configuration not stated)	none (no result: DAX1 inh-1)
Cc1[nH]nc2c1C(c1cccc(C(F)(F)F)c1)N(Cc1ccccc1)C2=O (configuration not stated)	none (no result: DAX1 inh-1)
Cc1ccc(Nc2cc(C(=O)NCCCN3CCOCC3)c3ccccc3n2)cc1C	none
CCCCN(C)c1c2c(nc3ncnn13)CCCC2	none (no result: DAX1 inh-1)
C/C(=N\Nc1cccc2cccnc12)c1ccc[nH]1	ssDAF-12 act 1.3, hcDAF-12 act 10, DAX1 inh-2 7.5, hgDAF-12 ag 20 | DAX1 inh confirm 14 | SF1 AF2mut Luc 5.2 | LXRb hcDAF ctr inactive | hcDAF12 conf 9.9 | hgDAF12 ag 18 | LXR ag 2 inactive

Source: PubChem BioAssay
